Experimental findings from PubChem BioAssay AID2057 (The Scripps Research Institute Molecular Screening Center, 2009) are described below.

What is called inhibition is the drop in the measured response relative to a control, in per cent.

The whole screen tested about 320,000 compounds, of which about 2,100 (0.66%) were called active. For the sample, actives were picked, then their nearest neighbours and some compounds at random. Unmarked numbers belong to inactive results.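 The calls were made as follows: active = inhibition above the mean inhibition of all tested compounds plus 3 SD, set per campaign (cut at about 40% in these data); inactive = the rest.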

Sequence of Induced myeloid leukemia cell differentiation protein Mcl-1 (Homo sapiens) (Q07820 whole entry, looked up): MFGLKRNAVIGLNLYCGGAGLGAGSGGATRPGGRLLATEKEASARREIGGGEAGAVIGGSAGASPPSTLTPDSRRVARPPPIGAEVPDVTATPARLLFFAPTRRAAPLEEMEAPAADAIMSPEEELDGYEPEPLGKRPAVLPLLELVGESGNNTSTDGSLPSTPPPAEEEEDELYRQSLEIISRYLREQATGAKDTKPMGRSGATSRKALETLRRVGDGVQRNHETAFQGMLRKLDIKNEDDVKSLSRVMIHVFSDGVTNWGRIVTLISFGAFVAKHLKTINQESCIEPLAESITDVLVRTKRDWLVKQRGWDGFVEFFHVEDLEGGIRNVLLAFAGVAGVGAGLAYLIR

This test has as its target Induced myeloid leukemia cell differentiation protein Mcl-1 (Homo sapiens) (UniProt Q07820). Briefly: MCL1-BIM peptide interaction disruptors – biochemical, fluorescence polarization, primary screen (AID 2057).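 Also: 0% = DMSO wells and 100% = unlabeled Bim-BH3 peptide control; higher means more loss of mP so more displacement of Bim peptide.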 The note with it: GST-MCL1 / FITC-Bim-BH3 fluorescence polarization; at 10.9 µM; active compounds read high. In general terms: In fluorescence polarisation assays a small probe gives low polarisation when free and higher when bound to something large.
For `O=c1[nH]n2c(-c3ccccc3)nc(O)c2c2ccccc12`, the inhibition was -5.68%.

Consider `N/C(=N\S(=O)(=O)c1cc(C(F)(F)F)cc(C(F)(F)F)c1)c1cccs1`, for which the inhibition is 5.69%.

Take `CSCCC(NC(=O)c1ccc(Cl)cc1Cl)C(=O)NNC(=O)c1csc(N2CCOCC2)n1` (stereo not drawn): the inhibition is 12.3%.

In the case of `COc1ccc(-c2cc(C(=O)N(C)Cc3ccccc3)c3ccccc3n2)cc1`, the inhibition is -5.9%.

Consider `Cc1c(C)c(C)c(S(=O)(=O)N2CCC3(CC2)OCCO3)c(C)c1C`, for which the inhibition was 6.11%.

On to `O=C(O)c1cc(S(=O)(=O)N2CCCCCC2)c(Cl)cc1Cl`, for which the inhibition was 4.06%.

Consider `C=CCOC(=O)C1=C(C)N=C2SCCC(=O)N2C1/C=C/c1ccccc1OC` (stereo not drawn), for which the inhibition was -0.33%.

Consider `CCN(CC(=O)NCC(=O)Nc1cccc(C)c1C)Cc1ccccc1`, for which the inhibition was -6.88%.

Turning to `C=CCn1c(=S)[nH]c2scc(-c3ccco3)c2c1=O`, the inhibition is 67.4% (active).

As for `Nc1ccc(C(=O)OCC(=O)NC2CCCc3ccccc32)cc1[N+](=O)[O-]` (stereo not drawn), the inhibition is -14.1%.

For the molecule `O=C(NCCc1ccccc1)C1CC1`, the inhibition was 3.41%.

With `CC1CCN(C(=O)c2ccc(S(=O)(=O)Cc3cc(F)ccc3F)c([N+](=O)[O-])c2)CC1`, the inhibition is 6.72%.

On to `COc1ccc(Nc2nc(-c3cccnc3)nc3ccccc23)cn1`, for which the inhibition was 128% (active).

In the case of `CCCN1CC=C2C(C#N)=C(N)C(C#N)(C#N)C(c3cc(OC)ccc3OC)C2C1` (stereo not drawn), the inhibition was 68.3% (active).

As for `CNC(=O)c1cccc2nc3ccccc3nc12`, the inhibition is 2.56%.

Consider `O=C1c2ccccc2C(=O)c2c1cccc2N1CCN(Cc2ccccc2)CC1`, for which the inhibition was 7.86%.

In the case of `CC(=O)NC(C)(C)C1CC=C(C)/C(=N\O)C1` (stereo not drawn), the inhibition is -0.57%.

Take `O=C(COC(=O)c1ncc(Cl)c(Cl)c1Cl)NNC(=O)c1ccccc1`: the inhibition was 5.89%.

Consider `CCOc1ccccc1NC(=O)C1CCCN(S(=O)(=O)c2ccccc2)C1` (stereo not drawn), for which the inhibition was -2.29%.

Regarding `Cc1ccc(/C=N/NC(=O)COc2ccccc2-c2ccccc2)cc1`, the inhibition is 66.9% (active).

Take `COc1ccc(CCN2C(=O)N(c3ccc(OC)cc3)C(=O)C2CC(=O)Nc2ccc(OC)cc2)cc1` (stereo not drawn): the inhibition was 2.06%.

As for `O=C(C1=C(O)C(=O)N(c2ncccn2)C1c1cccs1)c1ccco1` (stereo not drawn), the inhibition was 117% (active).

As for `COC(=O)c1cc(NS(=O)(=O)c2ccc3c(c2)c(=O)n(C)c(=O)n3C)cc(C(=O)OC)c1`, the inhibition is 3.04%.

In the case of `O=[N+]([O-])c1cc(Cl)cc(/C=N/NC(=S)Nc2cc(S(=O)(=O)N3CCOCC3)ccc2Cl)c1O`, the inhibition was 52.5% (active).

Take `Cc1nnc(NC(=O)/C=C/c2ccco2)s1`: the inhibition is 53.5% (active).

Consider `CCOc1ccc(N(CC(=O)NCC2CCCO2)S(=O)(=O)c2ccc(C)cc2)cc1` (stereo not drawn), for which the inhibition was -3.41%.

Regarding `CSc1ccccc1C(=O)OCC(=O)N1CCN(C(C)=O)CC1`, the inhibition was 1.83%.

Turning to `CCC1CCCCN1C(=S)Nc1ccc(SC(F)F)cc1` (stereo not drawn), the inhibition was 7.19%.

On to `O=C(CCNC(=O)C1CCN(S(=O)(=O)c2ccccc2)CC1)NC1CC1`, for which the inhibition is 1.06%.

As for `O=C(NNS(=O)(=O)c1ccccc1)c1cnn(-c2ccc(Cl)cc2)c1C(F)(F)F`, the inhibition is 6.42%.

For the molecule `Cc1ccc(OCC(=O)c2cc(C)n(Cc3ccco3)c2C)c([N+](=O)[O-])n1`, the inhibition was -1.45%.

`CCCCC(NS(=O)(=O)c1ccc(C)cc1)C(=O)Oc1ccc2c3c(c(=O)oc2c1)CCC3` (stereo not drawn): the inhibition is 1.03%.

For the molecule `O=C1CCN(C(=O)Nc2ccccc2)N1`, the inhibition was -0.78%.
